Assay outcomes as filed in PubChem BioAssay.
In the library only some 3.5% were active in any assay of this set; here they are far more common.
Autofluor counter – flagged as autofluorescent in microsphere protease counterscreen | compound autofluorescence counterscreen, microsphere flow cytometry; stronger effect = higher value | fluorescence intensity (no concentration beside the values) | 360,000 compounds, 3.1% hits | AID 624483; in the data active = fluorescence intensity above about 16000; inconclusive = no clear call, values can overlap the other calls
BoNT-F LC inh – BoNT F light chain protease inhibition. inhibition, % at 10 µM. Multiplex microsphere protease cleavage assay, flow cytometry. 360,000 compounds, 0.22% hits. AID 588497; in the data active = inhibition above about 35%, passing the limit was not always enough; inconclusive = no clear call, values can overlap the other calls; note: plate controls were buffer without enzyme for full effect and enzyme alone for no effect
BJeLR viability – BJeLR cell viability loss; 300,000 compounds, 0.17% hits; BJeLR (HRASV12) viability, CellTiter-Glo ATP luminescence, 48 h; inhibition, % (concentration not given with the values); in the data active = inhibition above about 50%; inconclusive = no clear call, values can overlap the other calls
BoNT A protease – BoNT A light chain protease inhibition; multiplex microsphere protease substrate cleavage, flow cytometry; inhibition, % at 10 µM; 360,000 compounds, 0.17% hits; note: plate controls were buffer without enzyme for full effect and enzyme alone for no effect
Anthrax LF prot – blocks Bacillus anthracis lethal factor protease; P15917; AID 588501; multiplex microsphere protease cleavage assay, LF; inhibition, % at 10 µM; 360,000 compounds, 0.12% hits; note: plate controls were buffer without enzyme for full effect and enzyme alone for no effect
Target sequence (P15917 whole entry, looked up): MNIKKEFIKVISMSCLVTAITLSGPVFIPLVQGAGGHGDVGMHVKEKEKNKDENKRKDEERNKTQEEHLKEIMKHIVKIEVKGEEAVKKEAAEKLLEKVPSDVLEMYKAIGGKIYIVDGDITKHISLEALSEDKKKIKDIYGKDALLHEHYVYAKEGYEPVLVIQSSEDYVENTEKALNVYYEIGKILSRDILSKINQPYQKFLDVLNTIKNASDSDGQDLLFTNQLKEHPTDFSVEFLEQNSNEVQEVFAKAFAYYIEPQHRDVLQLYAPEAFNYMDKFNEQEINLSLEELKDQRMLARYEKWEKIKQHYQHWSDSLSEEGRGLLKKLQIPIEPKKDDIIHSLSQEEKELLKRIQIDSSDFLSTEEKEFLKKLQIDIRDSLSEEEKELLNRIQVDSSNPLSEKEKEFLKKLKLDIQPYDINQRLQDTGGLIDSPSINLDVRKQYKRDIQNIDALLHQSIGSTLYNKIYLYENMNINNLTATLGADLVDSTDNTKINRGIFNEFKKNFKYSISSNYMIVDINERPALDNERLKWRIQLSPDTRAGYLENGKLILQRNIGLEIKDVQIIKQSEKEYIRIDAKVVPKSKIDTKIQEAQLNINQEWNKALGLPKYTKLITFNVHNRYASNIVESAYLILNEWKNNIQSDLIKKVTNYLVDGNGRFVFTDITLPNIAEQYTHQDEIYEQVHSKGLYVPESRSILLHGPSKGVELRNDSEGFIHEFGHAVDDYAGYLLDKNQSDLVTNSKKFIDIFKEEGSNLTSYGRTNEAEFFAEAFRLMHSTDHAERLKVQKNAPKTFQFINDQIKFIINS
* marks the source's active call; other numbers are inactive results; ? = inconclusive; nt = no result given. Cut-off read from the data, not from the text of the source, unless noted: active = inhibition above about 30%; inconclusive = no clear call, values can overlap the other calls; inactive = below that.

SMILES | Autofluor counter | BoNT-F LC inh | BJeLR viability | BoNT A protease | Anthrax LF prot
COCCN1C(=O)/C(=C/c2ccc(N3CCCC3)cc2)SC1=S | 18513* | 4 | nt | 15 | 9
C[C@H](CO)N1C[C@H](C)[C@@H](CN(C)S(=O)(=O)c2ccc(F)cc2)OCc2cn(nn2)CCCC1=O | 3771 | 2 | nt | 0 | -4
CCOC(=O)c1c(C)cc2c(CO)n[nH]c(=O)c2c1C | 3695 | -2 | nt | 0 | 5
O=S(=O)(Nc1ccc(Cc2ccncc2)cc1)c1ccc(Cl)c(Cl)c1 | 16421* | 2 | -3 | 0 | -4
COc1ccc2nc(NC(=O)CN(c3ccc(C)cc3)S(=O)(=O)c3c(C)nn(C)c3C)sc2c1 | 20805* | -6 | 0 | -4 | -4
CCCCNc1ccccc1C(=O)OCC(=O)Nc1ccc(S(N)(=O)=O)cc1 | 17458* | 11 | -1 | 6 | -12
Nc1nnnn1/N=C/c1ccccc1Cl | 3587 | 0 | nt | 0 | 2
COc1ccc(-n2c(C)cc(C(=O)CSc3nnc(-c4ccoc4C)n3C)c2C)cc1 | 4284 | -15 | -5 | -1 | -4
COC(=O)Nc1sc2c(c1C(=O)NCc1ccco1)CCCC2 | 17349* | 4 | -13 | 5 | -15
COc1cccc(/C=C/C(=O)NCc2ccc3c(c2)OCO3)c1 | 3099 | -21 | 4 | -1 | -10
CCc1ccc(-c2nc(NC(=S)NC(=O)c3cccs3)sc2C)cc1 | 23514* | -1 | -7 | -1 | 0
CCCCC(Br)C(=O)Nc1ccc(S(=O)(=O)Nc2cc(C)nc(C)n2)cc1 (stereo not drawn) | 5110 | 5 | -3 | 2 | 0
Cc1cc2nc(-c3ccc(F)cc3)c(Cc3ccccc3)n2c(C)c1Br | 5770 | 4 | nt | 2 | 3
C/C(Cc1ccccc1)=N\NC(=O)CNC(=O)c1ccc(Cl)cc1Cl | 3625 | 36* | 3 | 6 | ?
Cc1cc(OCc2cn(CC(=O)c3ccc(O)cc3)nn2)ccc1[N+](=O)[O-] | 2993 | -6 | nt | 0 | -8
C=CCNC(=O)COC(=O)c1cc(S(=O)(=O)N2CCOCC2)ccc1N1CCCCC1 | 3221 | 4 | 2 | 1 | 2
CCN(CC)C(=O)C1=C(C)NC(=S)NC1c1cn(-c2ccccc2)nc1-c1ccc(Cl)cc1 (stereo not drawn) | 23563* | -2 | -2 | 0 | -1
CCOC(=O)Cn1c(=O)sc2ccccc21 | 23284* | 1 | -3 | 1 | 0
O=C(COc1ccc([N+](=O)[O-])cc1)Nc1ccc2c(c1)nc1n2CCOC1 | 4443 | 6 | -5 | -1 | 1
COc1ccccc1CNS(=O)(=O)CCNC1CC1 | 3386 | -1 | nt | 0 | 0
CCC(=O)Nc1cc(-c2nn(C)c(=O)c3ccccc23)ccc1N1CCCCC1 | 3552 | -5 | 3 | 0 | -2
CCCN(CCC)CCNC(=O)C(NS(=O)(=O)c1ccc2c(c1)CCC(=O)N2)c1ccccc1 (stereo not drawn) | 23934* | -4 | -9 | -2 | -3
Cc1ccc(CC(CC(=O)O)C(=O)NC2CCCCC2)cc1 (stereo not drawn) | 22833* | -3 | 11 | -1 | -2
COc1ccc(OC)c(S(=O)(=O)NCc2cccnc2)c1 | 2290 | 0 | 2 | 0 | -2
O=S(=O)(NCC(c1ccccc1)N1CCNCC1)c1ccc(Cl)cc1 (stereo not drawn) | 21805* | -7 | 2 | -2 | -2
SMILES | Autofluor counter | BoNT-F LC inh | BJeLR viability | BoNT A protease | Anthrax LF prot
CCCC(C(=O)NC1CCCC1)N(C(=O)Cn1nnc(-c2ccc(C)o2)n1)c1ccccc1F (stereo not drawn) | 3355 | 31 | -1 | 2 | 10
CSCCC(NC(=O)OC(C)(C)C)C(=O)NC(C(=O)NC(CC(C)C)C(N)=O)C(C)C (stereo not drawn) | 9295 | 72* | 1 | 2 | 11
CCOc1ccc(NS(=O)(=O)c2ccc(C(=O)NCc3ccncc3)cc2)cc1 | 42543* | -232 | 1 | -176 | -35
O=C(NCCc1ccccc1)c1nc2ncccn2n1 | 7988 | 3 | -10 | 0 | -1
O=C(Nc1cnc2sccn2c1=O)c1ccc(Cl)cc1Cl | 22211* | 2 | 16 | 0 | 0
Cn1cc(CN2CCc3ccccc3C2)c2ccccc21 | 21029* | -4 | 3 | -3 | 1
Cn1c2c(c(=O)n(C)c1=O)CS(=O)c1ccccc1N2 (stereo not drawn) | 6222 | 4 | nt | 0 | -3
CCCn1c(SCC(=O)Nc2ccccc2N2CCCCC2)nc2c1c(=O)n(C)c(=O)n2C | 7872 | -2 | -9 | 0 | -2
O=C(c1cc(Cl)cc(Cl)c1)N1CCC2CC1c1cc(N3CCCCC3)ccc12 (stereo not drawn) | 24126* | 26 | nt | -9 | 0
CC(NC(=O)/C(C#N)=C1\N=C(NC(=O)c2cccs2)c2ccccc21)c1ccccc1 (stereo not drawn) | 6060 | 9 | 0 | 30* | 15
CC1(C)NC(=O)N(CCOCCSc2ccccc2)C1=O | 24307* | -6 | -5 | -3 | 0
O=C1NC[C@@H](CCCCN2CCN(CCC3CCCCC3)C(=O)C2=O)N(CCC2CCCCC2)C1=O | 5216 | -3 | nt | 0 | 1
CSC1=N/C(=C\c2ccccc2)C(=O)N1C | 21913* | 3 | -12 | 3 | -11
O=C(COC(=O)CNC(=O)c1ccccc1F)NCCNC(=O)COC(=O)CNC(=O)c1ccccc1F | 5209 | 16 | 9 | 0 | 2
O=C(Nc1nnc(-c2ccccc2F)s1)C1CCCO1 (stereo not drawn) | 3557 | 10 | -5 | -1 | -2
Cc1cccc2nc(Cn3c(=O)n(CCC(=O)NCc4ccco4)c(=O)c4ccccc43)cc(=O)n12 | 3373 | -5 | nt | 1 | 0
CCOC(=O)c1cccnc1SCc1cc(=O)n2ccccc2n1 | 7574 | -2 | 1 | 1 | 1
Cc1ccc(NC(=O)CCCN2C(=O)/C(=C/C=C/c3ccccc3)SC2=S)cc1 | 2783 | -1 | -13 | 29 | 13
O=S1(=O)C[C@@H](N2CCC(Cc3ccccc3)CC2)[C@H](COCc2ccccc2)N1 | 4345 | -11 | nt | -1 | -4
CN(C)Cc1ccccc1-c1cccc2nccn12 | 2924 | -5 | nt | 0 | -6
CNC(=O)c1cc2ccc(OC)cc2oc1=O | 4349 | -10 | 4 | -1 | -2
COc1ccc(C(=O)c2cn[nH]c2-c2cc(C)ccc2O)cc1 | 2971 | -12 | -18 | 1 | 6
CN1CC2(C(=O)c3ccccc3)CN(C)CC(C(=O)c3ccccc3)(C1)C2 | 20389* | 2 | 6 | ? | -1
CN1CCN(S(=O)(=O)c2ccc(NC(=O)c3ccc(F)cc3Cl)cc2)CC1 | 3183 | 47* | 1 | 4 | 26
Cc1nn(CCCC(=O)Nc2cc(Oc3ccc(F)cc3)cc([N+](=O)[O-])c2)c(C)c1[N+](=O)[O-] | 7997 | -1 | 4 | 0 | 0
COC(=O)c1cccc(NC(=O)CC2C(=O)NCCN2C(=O)c2ccc(F)cc2F)c1 (stereo not drawn) | 5309 | 4 | -17 | 0 | 1
COc1ccc(N(CC(=O)Nc2ccc(S(=O)(=O)N3CCCCC3)cc2)S(C)(=O)=O)cc1OC | 19464* | 1 | -3 | ? | 1
O=C(NCCn1ccc2ccccc21)C1CCCCC1 | 5958 | -5 | 7 | 1 | -1
